# Data as given in ChEMBL document CHEMBL4513141, “CO-ADD screening of NIH (USA) - Clinical Collection” (2021).
# Entries with a potency or affinity are not part of this list.
# How the values were obtained:
# [1] = test system: Staphylococcus aureus; details: Concentration 20 uM; ASSAY_TEST Inhibition of Bacterial Growth; detection method Absorption (OD600); MEDIA CAMHB; plate type 384well; NBS; CORNING #3640; time 18 hr
# [2] = test system: Escherichia coli; details: Concentration 20 uM; ASSAY_TEST Inhibition of Bacterial Growth; detection method Absorption (OD600); MEDIA CAMHB; plate type 384well; NBS; CORNING #3640; time 18 hr
Compound,Inhibition [1] [%],Inhibition [2] [%]
COc1cc(C[C@@H](CO)[C@H](CO)Cc2ccc(O)c(OC)c2)ccc1O [(+)-SECOISOLARICIRESINOL],14.2,-3.86
Cc1c(C(=O)NN2CCCCC2)nn(-c2ccc(Cl)cc2Cl)c1-c1ccc(I)cc1,8.26,1.46
CCN1CCC[C@H]1CNC(=O)c1c(O)c(Cl)cc(Cl)c1OC [RACLOPRIDE],2.11,10.63
N[C@@H](Cc1cc(I)c(Oc2cc(I)c(O)c(I)c2)c(I)c1)C(=O)O [LEVOTHYROXINE],-5.39,-12.96
C[C@@H]1CN(CCCn2c3ccccc3c3ccccc32)C[C@H](C)N1.Cl.O,5.93,5.61
CN(CCOc1ccc(CC2SC(=O)NC2=O)cc1)c1ccccn1.O=C(O)/C=C\C(=O)O (configuration not stated) [ROSIGLITAZONE MALEATE],5.02,0.27
CN1CCN(C2=Nc3cc(F)ccc3Cc3ccccc32)CC1 [FLUPERLAPINE],14.37,3.9
CCCc1nc(C)c2c(O)nc(-c3cc(S(=O)(=O)N4CCN(CC)CC4)ccc3OCC)nn12.O=C(O)CC(O)(CC(=O)O)C(=O)O,14.18,-4.2
C[C@H](CS)C(=O)N1CCC[C@H]1C(=O)O [CAPTOPRIL],-7.06,4.92
COc1ccccc1OCC(O)COC(N)=O (configuration not stated) [METHOCARBAMOL],12.79,-0.64
COCC1=C(C(=O)OC(C)OC(=O)OC(C)C)N2C(=O)[C@@H](NC(=O)/C(=N\OC)c3csc(N)n3)[C@H]2SC1 (some centres not stated) [CEFPODOXIME PROXETIL],-13.09,5.31
